Screens deposited in PubChem by National Center for Advancing Translational Sciences (NCATS).
Pf Dd2 inh – inhibitors of Plasmodium falciparum Dd2 growth | P. falciparum Dd2 growth, SYBR Green, 72 h | Potency, µM (top dose mostly 28.9 µM), without a hit: top-dose activity, negative = inhibition, usual class: inhibitors | actives 4.3% (n = 120,000) | AID 1347417; active means well fitted inhibition curve with a large enough effect;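 further: plate controls were DMSO vehicle for no effect and reference drug for full effect; nearly all actives have a fitted effect of over 65% in size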
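Readout: SYBR Green fluorescence, 485 nm excitation, 535 nm emission, after ~16 h lysis at 37C. Before that, Dd2-infected red cells (2.5% hematocrit) grew 72 h with compound, 29 uM top final concentration.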
* marks the source's active call; other numbers are inactive results; i = inactive; ! = not active in a repeat; [ ] = remark or other dose. Shown is part of a subset that was picked to be rich in hits. Potency means the concentration at half of the fitted maximal effect.

SMILES	Pf Dd2 inh
CCOc1ccccc1C(=O)NC1CCN(c2cc(-c3ccc(Cl)cc3)[nH]n2)CC1	-20%
CCc1ccccc1NC(=O)CSc1nc(-c2cccc(Cl)c2)nc2c1Cc1c(CO)cnc(C)c1O2	-1%
COc1ccc(CC(=O)Nc2ccc([C@@H](O)[C@H]3COCC(=O)N3Cc3ccccc3OC)cc2)cc1	-2%
CCOc1ccc(C(=O)c2cn(CC(=O)Nc3ccc(Cl)cc3)c3cc4c(cc3c2=O)OCO4)cc1	-9%
Cc1cc(C)n(CCc2nc3c4ccccc4nc(N4CCN(c5ccccc5F)CC4)n3n2)n1	39%
O=S(=O)(c1cccnc1)N1CCc2onc(-c3cccc4ccccc34)c2C1	-17%
CC(C)(C)c1ccc(C(=O)N(Cc2ccc(F)cc2)Cc2ccco2)cc1	-14%
COc1ccc(NC(=O)CN2CCN(CC(=O)Nc3ccccc3F)CC2)c(OC)c1	-1%
CCCc1ccc(-c2ccc(C(=O)Oc3ccc(OCC)cc3)cc2)nc1	4%
CNCc1ccccc1OC	1%[44.1 µM]
COc1ccc(C(=O)N[C@@H]2C=C[C@@H](c3c(C)nn(-c4ccc(C)c(Cl)c4)c3C)C2)cc1	4.5µM*
Cc1cc(C)c2c(=O)c3c(oc2c1)C(=O)N(Cc1ccco1)C3c1ccc(F)cc1 (stereo unspecified)	11%
Cc1ccc(NC(=O)CCSc2nc(-c3ccco3)cc(C(F)(F)F)n2)cc1F	0.79µM*
CC(=O)N1CCc2c(sc3c2c(=O)n(-c2ccccc2C)c(=O)n3CC(=O)c2ccccc2)C1	-4%
CN1CCc2nc3sc(C(=O)Nc4cccc(C#N)c4)c(N)c3cc2C1	-23%
O=C(Nc1ccc(-c2nnc3n2CCCC3)cc1)c1cc(C2CC2)[nH]n1	i
Cc1ccc(-c2nc3ccc(Br)cn3c2Nc2ccc3c(c2)OCO3)o1	-20%
CN(C)c1nc2c(c(=O)[nH]1)CCN(Cc1ccc(F)cc1Cl)CC2	1µM*
CCC1(O)CCC12CCNCC2 (stereo unspecified)	i
Cc1cc(=O)n(CC(=O)Nc2ccc(C)c(F)c2)c(N(C)Cc2ccccc2)n1	-23%
Cn1cnnc1-c1nn(C)c2c1CN(C(=O)c1n[nH]c3c1CCCCCC3)CC2	i
Cc1ccc(C)c(NC(=O)c2ccc3c(c2)CCN3S(=O)(=O)c2ccccc2)c1	-19%
CCCCN(C(=O)C1CCC(CNS(=O)(=O)c2cccc3nsnc23)CC1)c1ccccc1 (stereo unspecified)	2.2µM*
Cc1nccn1-c1ccc(CNC(=O)C(c2ccccc2F)N(C)C)cc1 (stereo unspecified)	-11%
CS(=O)(=O)NC1CCN(c2nc(-c3cccnc3)nc3c2CNC3)CC1	4%
SMILES	Pf Dd2 inh
CCC[C@@H]1CN(C(=O)CNS(=O)(=O)c2cccs2)C[C@H]1NC(C)=O	-10%
c1ccc(CN2CCC(N3CC(OCC4CC4)C34CCOCC4)CC2)cc1 (stereo unspecified)	5.6µM*
COc1ccc(CNC(=O)c2cc3c(n2C)CCN(Cc2ccc(F)cc2)C3)cc1	-26%
CC1CCN(C(=O)[C@@H](C)C2CC[C@@]3(C)CC[C@H](NC(=O)c4ccccn4)[C@@H](C)[C@@H]3[C@H]2O)CC1 (stereo partly specified)	-6%
Cc1nc(C)c(C(=O)N2CCC(Cc3nc(C4CC4)n[nH]3)CC2)s1	16%
CCS(=O)(=O)N(C1CC1)C1CCOC2(CCN(C(=O)Cc3ccccc3)CC2)C1 (stereo unspecified)	29%
Cc1ccc(C)c(N2CCN(C(=O)c3cccn4c(=O)c5ccccc5nc34)CC2)c1	13µM*
Cc1cc(/C=C(\C#N)C(=O)Nc2ccccc2)c(C)n1-c1ccc(F)cc1	-15%
COc1ccc(C2Cn3cnc(-c4nc(-c5ccc(SC)cc5)no4)c3CO2)cc1 (stereo unspecified)	i
CC(C)C1=NOC2(CCN(Cc3cccc(C(N)=O)c3)CC2)C1	10%
CCN(CC)CCNC(=O)c1ccc(-n2c(-c3ccccc3)cc3c2CCCC3)cc1	7.9µM*
NC(=O)c1ccc(CC2CCN(C(=O)C3CC=CC3)CC2)cc1	-14%
CN1C(=O)c2cccn2CC1CNS(=O)(=O)c1ccc(F)cc1 (stereo unspecified)	5%
CCOC(=O)C1=C(C)N=C2SC=C(CC(=O)NC3CC3)N2C1c1cccc([N+](=O)[O-])c1 (stereo unspecified)	0%
COCC1CCN(C(=O)c2coc(COc3cccc(F)c3)n2)C1 (stereo unspecified)	-2%
COc1cccc(S(=O)(=O)N2CC(n3cc(C(=O)NCc4ccncc4)nn3)C2)c1	4%
COCCNc1ncc(-c2cccc(NC(C)=O)c2)c2c1OCC2	32%[44.1 µM]
CSCC(=O)N[C@H]1CCN2C(=O)N(c3cccc(SC)c3)C(=O)[C@@H]2C1	-9%[44.1 µM]
COCCOc1ccc2c(n1)CCN(C(=O)Cc1ccccc1)C2	-22%
CN1CC(=O)N(C2CCC2)Cc2c1ncnc2N1CCCCC1	-3%
COc1cc(NC(=O)CN2C(=O)C(c3ccccc3)=NC23CCCC3)cc(OC)c1OC	i
COCCNC(=O)[C@@H]1C[C@H](Oc2cccnc2)CN1C(=O)c1ccoc1	25%
CCCOc1cc(C)c2c(c1C)C[C@H]([C@H](C)C(=O)NCCOC)CC2	-9%[44.1 µM]
O=C(c1ccc2c(c1)OCO2)N1CCC(Cc2nc(-c3cnccn3)no2)CC1	i
Cn1nc(C2CCN(C(=O)c3ccc(C(F)(F)F)cc3)CC2)[nH]c1=O	-13%
SMILES	Pf Dd2 inh
O=C(c1ccccc1)N1CCC2(CC1)CC(N(Cc1ccc(F)cc1)C1CC1)CCO2 (stereo unspecified)	7.9µM*
Cc1nn(-c2ccc(C(C)(C)C)cc2)c(C)c1[C@@H]1C=C[C@@H](NC(=O)CCCC(=O)O)C1	i
COc1ccc(CN2CCC3(CC(c4cccc(C(F)(F)F)c4)=NO3)C2)cc1 (stereo unspecified)	4%
CCCC(=O)Nc1c(C(=O)N2CCN(c3ccccc3)CC2)oc2ccccc12	120%[5.79 µM]
O=C(Nc1cccc(Cl)c1)[C@@H]1C[C@@H](c2ccc(F)cc2)N([S+](=O)([O-])c2ccccc2)C1	-3%
Cc1noc2c(NCCN3CCOCC3)cc(-c3cccnc3)nc12	-8%[44.1 µM]
O=C(c1nc(-c2cc(Cl)cc(Cl)c2)c2ccccn12)N1CCCC1	2%
C[C@H](NC(=O)C[C@@H]1c2nc(NC(=O)c3ccc(F)cc3)sc2C[C@@H]2[C@](C)(CO)[C@H](O)CC[C@]21C)c1ccccc1	2.5µM*
CCCNC(=O)c1ccc(-n2c(-c3ccccc3)cc3c2CCCCC3)cc1	-27%
Cc1cc(C)cc(C(=O)NCCn2ccn3nc(-c4ccc(F)cc4)cc3c2=O)c1	i
COCC1CN(C2CCC2)CC12CCN(C(=O)COc1cccc(C)c1)CC2 (stereo unspecified)	5µM*
Cc1cccc(CN(C(=O)c2ccco2)c2ccc(CC(=O)N(C)Cc3ccccc3)cc2)c1	-16%
O=C1c2cc(N3CCOCC3)nc(-c3cccc(F)c3)c2CN1CC1CC1	i
COc1ccc(-c2ccnc(N[C@H]3CO[C@H]4[C@@H]3OC[C@H]4OC(=O)Nc3ccc(C(C)(C)C)cc3)n2)cc1	i
CCOc1ccccc1CN1CCC2(CCN(C(=O)Cc3ccccn3)CC2)Oc2ccccc21	11µM*!
CC(C)c1ccc(S(=O)(=O)c2nnn3c2nc(N2CCCC2)c2sccc23)cc1	0%
COc1cc(C(=O)Nc2nc3c(s2)Cc2c(Br)ccc(OC)c2-3)cc(OC)c1OC	3.2µM*
Cc1ccc2c(c1)N(C(=O)N1CCC(C(=O)NCCc3ccc(Cl)cc3)CC1)CC(C)O2 (stereo unspecified)	8.9µM*
COc1ccc(C(=O)N[C@H]2CO[C@H]3[C@@H]2OC[C@H]3OCC(N)=O)cc1	-4%[44.1 µM]
